Our source for the Potency, outcome and activity change, positive = activation values is PubChem BioAssay (Tox21).

The nature of test [1]: qHTS assay to identify small molecule antagonists of the estrogen related receptor (ERR) signaling pathway from Tox21 library - cell viability counter screen (AID 1224834). Note: nearly all actives have a fitted effect of over 30% in size. Note: potency is the fitted concentration of half-maximal effect. An outline of the steps: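 CellTiter-Fluor fluorescence measured; ERR cells; 17.5 h compound incubation at 37 C; 30 min reagent step.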
Background: qHTS replaces the single test concentration by a dilution series.

The target in test [2] is Luciferin 4-monooxygenase (Photinus pyralis) (UniProt P08659). Put plainly: qHTS assay to identify small molecule inhibitors of firefly luciferase (AID 1224835). Note: nearly all actives have a fitted effect of over 25% in size. Note: potency is the fitted concentration of half-maximal effect. A digest of the protocol:
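Inhibition of purified Photinus luciferase is measured by luminescence. Substrate levels (D-luciferin, ATP) sit at their KM values. Each compound is tested in a concentration series.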

Test [3] can be described thus: qHTS assay to identify small molecule agonists of the constitutive androstane receptor (CAR) signaling pathway - cell viability counter screen (AID 1224836). Note: nearly all actives have a fitted effect of over 45% in size. A digest of the protocol:
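Cells were seeded and incubated 4 hrs. Compounds were added across 15 concentrations together with PK11195 at 0.75 uM final. Plates were incubated 23 hrs at 37 C. CellTiter-Fluor was added and fluorescence measured.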

The target of test [4] is Nuclear receptor subfamily 1 group I member 3 (Homo sapiens) (UniProt Q14994). The experiment in a line: qHTS assay to identify small molecule antagonists of the constitutive androstane receptor (CAR) signaling pathway (AID 1224838).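 Note: HepG2 cells stably expressing hCAR with CYP2B6 luciferase reporter stimulated by CITCO; nearly all actives have a fitted effect of over 40% in size.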 An outline of the steps:
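Reporter luminescence was quantified after 24 h exposure of hCAR/CYP2B6-2.2kb double-stable HepG2 cells to compounds at 15 concentrations in the presence of 50 nM CITCO final.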

Test [5] shares this target. Put plainly: qHTS assay to identify small molecule agonists of the constitutive androstane receptor (CAR) signaling pathway (AID 1224839).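 For activation: HepG2 cells stably carrying human CAR and a CYP2B6 luciferase reporter.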 Note: nearly all actives have a fitted effect of over 15% in size. Note: potency is the fitted concentration of half-maximal effect. A digest of the protocol: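 Cells were plated and incubated 4 hrs, then dosed with compounds at 15 concentrations. PK11195 was added to 0.75 uM final. After 24 hrs at 37 C, luciferase luminescence was measured.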
Test [6] is described as follows: qHTS assay to identify small molecule antagonists of the estrogen related receptor signaling pathway with the pleiotropic PPARgamma coactivator (PGC) from Tox21 10K library - cell viability counter screen (AID 1224840; active = well fitted cell-killing curve with a large enough effect in the repeat runs, not every such curve was filed as active; note: nearly all actives have a fitted effect of over 40% in size; note: potency is the fitted concentration of half-maximal effect). A digest of the protocol:
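Here the PGC/ERR cells serve as a cytotoxicity control: they are exposed to compounds for 17.5 hours at 37 C, and live-cell signal is quantified using CellTiter-Fluor fluorescence.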

The nature of test [7]: qHTS assay to identify small molecule antagonists of the estrogen related receptor signaling pathway with the pleiotropic PPARgamma coactivator (PGC) from Tox21 10K library (AID 1224841; call rule not given here; note: actives are mostly falling curves and most rising ones were filed inactive; nearly all actives have a fitted effect of over 50% in size). An outline of the steps:
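Each well held 2,000 PGC/ERR cells, pre-incubated six hours (37 C, 5% CO2). Test substances in DMSO were added by pin tool and left for 18 h at 37 C before luciferase detection by One-Glo.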

A short description of test [8]: qHTS assay to identify small molecule agonists of the estrogen related receptor signaling pathway with the pleiotropic PPARgamma coactivator (PGC) from Tox21 10K library (AID 1224842). Note: nearly all actives have a fitted effect of over 15% in size. Note: potency is the fitted concentration of half-maximal effect. An outline of the steps: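 Luminescence from One-Glo (30 min, room temperature) measured after PGC/ERR cells had 18 h at 37 C with pinned compound (23 nL in DMSO). Cells had been seeded at 2,000 per well and pre-incubated 6 h.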

Test [9] deals with Thyrotropin receptor (Homo sapiens) (UniProt P16473). Put plainly: qHTS assay to identify small molecule agonists of the thyroid stimulating hormone receptor (TSHR) signaling pathway (AID 1224843; calls by dose curve; note: nearly all actives have a fitted effect of over 45% in size). An outline of the steps:
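HEK293 cells stably bearing the thyrotropin receptor were plated at 800 cells/well and challenged with compound (30 min, RT). Accumulated cAMP was quantified via cAMP-d2 competing for cryptate-tagged antibody.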

Test [10] is described as follows: qHTS assay to identify small molecule agonists of the hypoxia (HIF-1) signaling pathway - cell viability counter screen (AID 1224844; calls by dose curve; note: nearly all actives have a fitted effect of over 50% in size). An outline of the steps:
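Multiplexed with the HRE beta-lactamase assay, this viability read used CellTiter-Glo luminescence (30 min, RT) on HRE-bla ME-180 cells treated 17 hrs with compounds in 0.5% dialyzed FBS medium.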

Test [11] in a line: qHTS assay to identify small molecule agonists of H2AX (AID 1224845; active = well fitted activation curve with a large enough effect in the signal ratio in the repeat runs, not every such curve was filed as active; the % refers to the signal ratio). An outline of the steps:
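Phospho-H2AX Ser139 measured by HTRF (ex 320 nm; em 665 and 620 nm) after 24 hr antibody incubation. Compounds, 15 concentrations, 0.76% DMSO, were applied to CHO-K1 cells for 3hr at 37C before lysis.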

The nature of test [12]: qHTS assay to identify small molecule agonists of the hypoxia (HIF-1) signaling pathway (AID 1224846; active = well fitted activation curve with a large enough effect in the signal ratio in the repeat runs, not every such curve was filed as active; the % refers to the signal ratio). An outline of the steps:
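Hypoxia-pathway activation was scored as increased beta-lactamase from an HRE-controlled reporter in ME-180 cells; plated at 2,000 cells per well with 0.5% dialyzed FBS, they were exposed 17 hrs to compounds and then given CCF4-AM.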

Test [13] is described as follows: qHTS assay to identify small molecule agonists of H2AX - cell viability counter screen (AID 1224847; calls by dose curve; note: top concentration of the series differs between compounds; nearly all actives have a fitted effect of over 30% in size). A digest of the protocol:
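Cytotoxicity counter screen in wild-type CHO-K1 cells: a 3 hr compound treatment at 37C across 15 concentrations, followed by CellTiter-Glo luminescence to gauge viable cells.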

A short description of test [14]: qHTS assay to identify small molecule antagonists of the estrogen related receptor (ERR) signaling pathway from Tox21 library (AID 1224848). Note: nearly all actives have a fitted effect of over 50% in size. An outline of the steps:
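Reading was by luminescence 30 min after ONE-Glo addition. Before that, ERR cells at 2,000 per well had rested 6 h at 37 C/5% CO2 and then received pin-tooled compounds in DMSO for 18 h at 37 C.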

The nature of test [15]: qHTS assay to identify small molecule agonists of the estrogen related receptor (ERR) signaling pathway from Tox21 library (AID 1224849; calls by dose curve; note: nearly all actives have a fitted effect of over 15% in size). To be noted: ERR reporter cell line, ONE-Glo luciferase, 18 h; at 92.4 µM (top of the series) unless noted. A digest of the protocol: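 Six hours post-seeding at 37 C/5% CO2, ERR cells receive DMSO-solubilised compounds; after 18 h at 37 C, ONE-Glo reagent is applied and luminescence recorded.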

Test [16] in a line: qHTS RealTime-Glo MT Cell Viability Assay in HepG2 cells - 24 hour (AID 1224867). Note: nearly all actives have a fitted effect of over 50% in size. A digest of the protocol:
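HepG2 suspension premixed with RealTime-Glo reagents is plated at 600 cells per well and left 5 h at 37 C/5% CO2. Compounds in DMSO then go in, and bioluminescence reflecting viable cell number is recorded over 40 h.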

Test [17] can be described thus: qHTS RealTime-Glo MT Cell Viability Assay in HEK293 cells - 32 hour (AID 1224868). A digest of the protocol:
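Reads taken at 0, 8, 16, 24, 32 and 40 h from the same wells. HEK293 cells (600/well) carried RealTime-Glo reagents from seeding, with compound added after a 5 h settle at 37 C.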

Test [18] can be described thus: A CellTox Green Cytotoxicity Assay to monitor cytotoxicity in HEK293 cells - 0 hour (AID 1224869). Note: nearly all actives have a fitted effect of over 50% in size. An outline of the steps: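 Seeding of HEK293 cells together with cytotoxicity dye preceded a 5 h incubation at 37 C/5% CO2. Test compounds in DMSO were then added and fluorescence monitored across 40 h.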
The nature of test [19]: qHTS RealTime-Glo MT Cell Viability Assay in HepG2 cells - 40 hour (AID 1224870). Note: nearly all actives have a fitted effect of over 50% in size. A digest of the protocol:
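Real-time viability: cells seeded at 600 per well together with NanoLuc and cell-permeant prosubstrate, compounds added after 5 h incubation. Luminescence tracked at 0, 8, 16, 24, 32 and 40 h of exposure.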

A short description of test [20]: qHTS assay to identify small molecule antagonists of the constitutive androstane receptor (CAR) signaling pathway - cell viability counter screen (AID 1224837). Note: nearly all actives have a fitted effect of over 45% in size. An outline of the steps:
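Using CellTiter-Fluor, viability is scored in HepG2 cells stably carrying hCAR and a 2.2kb CYP2B6 reporter after 23 hr compound exposure across 15 concentrations, with CITCO present at 50 nM.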

Molecules are shown by their SMILES. Values without a mark were called inactive. Inconclusive results are not listed. Active and inactive are the calls of the source. Unless noted, calls come from the whole dose curve; as a rule, active = well fitted curve in the direction sought with a large enough effect in the repeat runs; inconclusive = weak or mixed curves; inactive = no such curve, though single readings can be large; an effect the other way counts as inactive or inconclusive.
% is set by controls: 0 for no effect and ±100 for the full control effect.

Sequence of Thyrotropin receptor (Homo sapiens) (P16473 whole entry, looked up): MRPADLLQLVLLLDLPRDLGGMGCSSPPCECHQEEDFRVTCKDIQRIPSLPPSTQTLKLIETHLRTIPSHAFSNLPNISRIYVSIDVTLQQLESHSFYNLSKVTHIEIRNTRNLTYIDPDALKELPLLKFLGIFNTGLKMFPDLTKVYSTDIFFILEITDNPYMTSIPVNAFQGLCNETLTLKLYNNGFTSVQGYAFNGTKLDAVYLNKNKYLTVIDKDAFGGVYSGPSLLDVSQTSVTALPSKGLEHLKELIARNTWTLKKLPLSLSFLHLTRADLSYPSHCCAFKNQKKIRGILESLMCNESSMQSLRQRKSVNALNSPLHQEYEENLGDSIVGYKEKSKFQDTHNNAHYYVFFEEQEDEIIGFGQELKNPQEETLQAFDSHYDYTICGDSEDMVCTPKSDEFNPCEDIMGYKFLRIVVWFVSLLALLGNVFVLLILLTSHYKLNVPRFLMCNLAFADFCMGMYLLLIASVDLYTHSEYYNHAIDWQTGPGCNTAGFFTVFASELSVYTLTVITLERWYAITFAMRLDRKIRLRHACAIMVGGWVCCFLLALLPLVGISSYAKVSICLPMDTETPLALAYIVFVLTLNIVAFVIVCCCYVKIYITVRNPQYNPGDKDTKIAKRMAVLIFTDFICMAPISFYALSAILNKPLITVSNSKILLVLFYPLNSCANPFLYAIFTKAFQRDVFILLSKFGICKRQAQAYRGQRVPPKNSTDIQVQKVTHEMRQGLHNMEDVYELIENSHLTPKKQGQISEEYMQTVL
Sequence of Nuclear receptor subfamily 1 group I member 3 (Homo sapiens) (Q14994 whole entry, looked up): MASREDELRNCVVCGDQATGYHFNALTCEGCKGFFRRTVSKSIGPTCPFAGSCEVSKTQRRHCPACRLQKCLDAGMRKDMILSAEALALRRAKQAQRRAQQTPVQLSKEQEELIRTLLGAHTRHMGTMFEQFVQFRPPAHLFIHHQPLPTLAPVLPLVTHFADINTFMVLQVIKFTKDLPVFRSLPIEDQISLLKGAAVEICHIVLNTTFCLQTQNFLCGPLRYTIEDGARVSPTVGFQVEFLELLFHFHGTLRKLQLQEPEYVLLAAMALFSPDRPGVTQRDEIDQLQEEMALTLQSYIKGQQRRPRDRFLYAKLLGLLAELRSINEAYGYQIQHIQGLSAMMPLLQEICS
Sequence of Luciferin 4-monooxygenase (Photinus pyralis) (P08659 whole entry, looked up): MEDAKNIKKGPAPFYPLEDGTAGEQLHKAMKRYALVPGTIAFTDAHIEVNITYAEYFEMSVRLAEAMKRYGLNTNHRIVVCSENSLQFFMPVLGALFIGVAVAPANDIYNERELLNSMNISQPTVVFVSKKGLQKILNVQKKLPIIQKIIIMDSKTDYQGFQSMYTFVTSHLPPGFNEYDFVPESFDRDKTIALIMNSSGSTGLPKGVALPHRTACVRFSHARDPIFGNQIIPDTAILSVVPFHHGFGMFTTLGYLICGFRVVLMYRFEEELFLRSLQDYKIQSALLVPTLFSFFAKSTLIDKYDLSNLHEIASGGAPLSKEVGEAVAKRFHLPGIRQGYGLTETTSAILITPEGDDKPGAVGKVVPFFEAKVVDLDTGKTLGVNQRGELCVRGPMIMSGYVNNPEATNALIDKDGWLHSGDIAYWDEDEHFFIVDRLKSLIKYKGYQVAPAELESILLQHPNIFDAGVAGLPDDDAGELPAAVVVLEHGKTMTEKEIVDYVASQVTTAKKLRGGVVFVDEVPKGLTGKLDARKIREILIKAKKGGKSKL

Take `C[C@]12C(=O)OC(=O)[C@H]1[C@H]1C=C[C@@H]2C1`: the Potency entry in test [1], in [2], in [3], in test [4], in test [5] and in test [6] was “inactive” each time. Moreover, the Potency entry in test [7], in [8], in test [9], in test [10], in test [11] and in [13] was “inactive” each time. Besides, the Potency result in [14], in test [16], in test [17], in test [18] and in test [19] was “inactive” throughout. In [12], the molecule was classed as inactive. In addition, the activity change, positive = activation in [15] is 0.566%.

As for `Cc1ccc(C(C)C)cc1O`, the Potency result in test [1], in [2], in test [3], in [20], in test [6] and in test [10] was “inactive” in each case. In addition, the Potency entry in [11], in test [13], in test [17], in test [18] and in [19] was “inactive” throughout. Further, the outcome in [12] was inactive.

For `Nc1ccc(Oc2ccc(N)c(N)c2)cc1`, the Potency in test [1] was 27.3 µM (active); in [2], 7.96 µM (active); in test [5] it was 2.43 µM (active); in [6], 48.6 µM (active); in test [8], 9.69 µM (active). Further, the Potency result in test [3], in test [4], in test [7], in test [10], in [13] and in test [14] was “inactive” each time. The Potency result in test [16] and in [18] was “inactive” throughout. The call in test [12] was inactive. The activity change, positive = activation in test [15] is 53.1% (active).

Consider `CN1CCN(C2=Nc3cc(F)ccc3Cc3ccccc32)CC1`, for which the Potency result in test [1], in test [2], in [3], in [4], in test [5] and in [6] was “inactive” each time. In addition, the Potency result in [7], in [8], in [9], in [10], in [11] and in test [13] was “inactive” in each case. The Potency entry in test [14], in test [16] and in [18] was “inactive” throughout. Moreover, the outcome in [12] was inactive. Moreover, the activity change, positive = activation in [15] was 0.425% [at 42.5 µM].

For `COc1cc2c(cc1N)oc1ccccc12`, the Potency entry in test [1], in test [3], in test [4], in test [6], in test [7] and in [9] was “inactive” in each case. Besides, the Potency entry in test [13], in [14], in [16], in test [18] and in test [19] was “inactive” in each case. The Potency in test [2] is 36.3 µM (active); in test [5], 31.3 µM (active). Also, in test [12], the result was inactive.

As to `COc1cc(C)ccc1C(C)C`, the Potency entry in test [1], in test [2], in test [3], in [6], in test [7] and in [8] was “inactive” throughout. The Potency result in test [9], in test [10], in test [11], in test [13], in test [14] and in test [17] was “inactive” in each case. For the same molecule, the Potency result in [18] and in test [19] was “inactive” each time. The outcome in test [12] was inactive. Moreover, the activity change, positive = activation in test [15] is -0.104%.

As to `CCN[C@H]1CN(CCCOC)S(=O)(=O)c2sc(S(N)(=O)=O)cc21`, the Potency entry in [1], in test [2], in test [3], in test [4], in [5] and in [6] was “inactive” each time. Also, the Potency entry in test [9], in [10], in test [11], in test [13], in [16] and in test [17] was “inactive” each time. Moreover, the Potency result in [18] and in [19] was “inactive” each time.

`Cc1ccc(C)c(N)c1`: the Potency entry in test [1], in [2], in test [3], in [4], in [5] and in test [6] was “inactive” throughout. Further, the Potency entry in test [7], in test [8], in test [9], in test [10], in test [11] and in test [13] was “inactive” throughout. The Potency entry in test [14], in test [17], in test [18] and in test [19] was “inactive” each time. In addition, in test [12], the result was inactive. The activity change, positive = activation in test [15] is 2.8%.
